About 83,000 compounds went through this panel and 20% of them were active in at least one assay; those are over-represented in the sample as a whole.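 Assay: single dose, 48 h. Readout: percent growth (0 = no net growth; negative = cell death). Active: <10.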 Values without a mark were called inactive. Calls of active or inactive are those of the source.

Our source for the growth values is PubChem BioAssay (NCI).

The subject of this experiment is RPMI-8226 leukemia. In words: NCI-60 one-dose screen, 48 h (100 = growth as untreated, 0 = no growth, -100 = all killed). Particulars: 10 µM unless noted.
In the case of `O=C(Nc1ccc(-n2cc(-c3ccncc3)c(-c3ccc(Cl)c(O)c3)n2)cc1)c1cc(C(F)(F)F)cc(C(F)(F)F)c1`, the growth is 27.6%. To `COc1ccc(C2CC(=O)c3c(O)cc(OC4OC(COC5OC(C)C(O)C(O)C5O)C(O)C(O)C4O)cc3O2)cc1O` (centres undefined) belongs 123%; to `O=C(NCCNCCO)c1cc([N+](=O)[O-])cc([N+](=O)[O-])c1O`, 96.7%. To `O=Nc1ccc(O)c2ccccc12` belongs -12.1% (active). To `CC(=O)N1CCN(CCNC(=O)n2cc(-c3ccncc3)c(-c3ccc(O)c(Cl)c3)n2)CC1` belongs 102%; to `NC(=O)c1c(Nc2ccccc2)nn2cc(-c3nc4ccccc4s3)c(N)nc12`, 96.4%.

As for `CC(O)CN(CCO)CCN(CCO)CC(C)O` (centres undefined), the growth is 102%. Turning to `COC(=O)c1ccc2[nH]c(O)c(C(=Nc3ccc(N(C)C(=O)CN4CCN(C)CC4)cc3)c3ccc(OC)cc3)c2c1`, the growth is 7.14% (active). The figure for `c1ccc(C(=NNc2nc3ccccc3o2)c2ccccn2)nc1` is 6.05% (active); for `COC(=O)C(Cc1cnc[nH]1)N1CC(=O)N2[C@@H](c3ccccc3)SC[C@H]2C1=O` (some centres undefined) it is 105%. To `COC(=O)c1ccc2[nH]c(O)c(C(=Nc3ccc(N(C)C(=O)CN4CCN(C)CC4)cc3)c3ccc4c(c3)OCO4)c2c1` belongs -13.7% (active). The figure for `Cc1ccc(NCc2cn(-c3ccc(C(=O)O)cc3)nc2-c2ccc(C(=O)O)cc2)cc1` is 109%; for `O=C(c1ccccc1)c1ccccc1-c1ccccc1` it is 13.6%.

Take `CCCCCCC(C(=O)OCC)(C(=O)OCC)C1CCCCCC1`: the growth is 113%.
